# Measurements taken from the supplement of paper PMC9023506.
# Structures can show the parent of a compound that is named as a salt.
# Legend:
# Conditions in all cases: 10 µM; exposure time: 3 h pre-incubation + 3 h imaging
# [1] = system: Danio rerio larvae (5 dpf); test: optomotor response to blue moving lines, difference vs DMSO (percentage points (treated minus DMSO)); higher = more of the behaviour than the DMSO vehicle control
# Outline: (§1)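 Five-days-post-fertilisation wild-type zebrafish larvae were held in 96-well ProxiPlates and exposed to each library drug at a final 10 µM, diluted 1000× from DMSO stocks into egg water, with 48 larvae per drug. Exposure lasted 3 h before and 3 h during imaging at 28.5 °C, with images taken every 6 s across a 3-h program of rest, moving coloured lines and acoustic pulses. An ImageJ macro scored movement and upper-half location, and each behaviour score is the treated-group mean minus the vehicle-group mean, expressed in percentage points.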
# [2] = system: Danio rerio larvae (5 dpf); test: optomotor response to green moving lines, difference vs DMSO (percentage points (treated minus DMSO)); higher = more of the behaviour than the DMSO vehicle control
# Outline: as §1
# [3] = system: Danio rerio larvae (5 dpf); test: optomotor response to red moving lines, difference vs DMSO (percentage points (treated minus DMSO)); higher = more of the behaviour than the DMSO vehicle control
# Outline: as §1
# [4] = system: Danio rerio larvae (5 dpf); test: startle response to 20-s acoustic pulses, difference vs DMSO (percentage points (treated minus DMSO)); higher = more of the behaviour than the DMSO vehicle control
# Outline: as §1
# [5] = system: Danio rerio larvae (5 dpf); test: excitability to 1-s acoustic pulses, difference vs DMSO (percentage points (treated minus DMSO)); higher = more of the behaviour than the DMSO vehicle control
# Outline: as §1
# [6] = system: Danio rerio larvae (5 dpf); test: optomotor response to fast red moving lines, difference vs DMSO (percentage points (treated minus DMSO)); higher = more of the behaviour than the DMSO vehicle control
# Outline: as §1
# [7] = system: Danio rerio larvae (5 dpf); test: habituation to 1-s acoustic pulses, difference vs DMSO (percentage points (treated minus DMSO)); higher = more of the behaviour than the DMSO vehicle control
# Outline: as §1
# [8] = system: Danio rerio larvae (5 dpf); test: activity during period 15 (no stimuli), difference vs DMSO (percentage points (treated minus DMSO)); higher = more of the behaviour than the DMSO vehicle control
# Outline: as §1
smiles,measurement,setting,value
O=C(c1ccc(OCCN2CCCCC2)cc1)c1c(-c2ccc(O)cc2)sc2cc(O)ccc12 [Raloxifene hydrochloride],optomotor response to blue moving lines,[1],-2.86
same,optomotor response to green moving lines,[2],-7.74
Cc1ccccc1C(=O)Nc1ccc(C(=O)N2CCCC(O)c3cc(Cl)ccc32)c(C)c1 (stereo not drawn) [Tolvaptan],optomotor response to blue moving lines,[1],-0.344
Cc1ccsc1C(=CCCN1CCC[C@@H](C(=O)O)C1)c1sccc1C [Tiagabine hydrochloride],optomotor response to blue moving lines,[1],24.1
same,optomotor response to green moving lines,[2],8.59
CC(C)c1ccc2oc3nc(N)c(C(=O)O)cc3c(=O)c2c1 [Amlexanox],optomotor response to red moving lines,[3],-3.59
same,optomotor response to green moving lines,[2],-0.74
same,startle response to 20-s acoustic pulses,[4],0.978
CCOc1ccccc1OCCN[C@H](C)Cc1ccc(OC)c(S(N)(=O)=O)c1 [Tamsulosin hydrochloride],excitability to 1-s acoustic pulses,[5],14.9
same,optomotor response to red moving lines,[3],-6.78
same,optomotor response to green moving lines,[2],-11.6
NC(=O)N1c2ccccc2C=Cc2ccccc21 [Carbamazepine],excitability to 1-s acoustic pulses,[5],-0.497
same,optomotor response to blue moving lines,[1],12.9
same,optomotor response to green moving lines,[2],-0.434
Cc1cc2c(s1)Nc1ccccc1N=C2N1CCN(C)CC1 [Olanzapine],optomotor response to red moving lines,[3],4.76
same,optomotor response,[6],9.42
CCOC(=O)C1=C(COCCN)NC(C)=C(C(=O)OC)C1c1ccccc1Cl (stereo not drawn) [Amlodipine besylate],excitability to 1-s acoustic pulses,[5],-1.57
same,optomotor response to red moving lines,[3],-1.08
CNC(=O)c1ccccc1Sc1ccc2c(/C=C/c3ccccn3)n[nH]c2c1 [Axitinib],optomotor response to blue moving lines,[1],13.5
same,optomotor response to green moving lines,[2],2.99
Cc1ccc(NC(=O)c2ccc(CN3CCN(C)CC3)cc2)cc1Nc1nccc(-c2cccnc2)n1 [Imatinib mesylate],habituation to 1-s acoustic pulses,[7],3.16
same,optomotor response to red moving lines,[3],-3.1
same,activity during period 15,[8],-11.6
same,optomotor response to green moving lines,[2],-13.4
same,startle response to 20-s acoustic pulses,[4],5.5
CS(=O)(=O)CCNCc1ccc(-c2ccc3ncnc(Nc4ccc(OCc5cccc(F)c5)c(Cl)c4)c3c2)o1 [Lapatinib],optomotor response to red moving lines,[3],0.000688
same,startle response to 20-s acoustic pulses,[4],-0.481
Cc1cccc(C)c1OCC(C)N (stereo not drawn) [Mexiletine hydrochloride],optomotor response to blue moving lines,[1],7.61
same,optomotor response to green moving lines,[2],-1.17
O=C(O)CCCc1ccccc1 [Sodium 4-Phenylbutyrate],excitability to 1-s acoustic pulses,[5],2.04
same,optomotor response to red moving lines,[3],3.33
same,activity during period 15,[8],0.951
CC(C)CN(C[C@@H](O)[C@H](Cc1ccccc1)NC(=O)O[C@H]1CO[C@H]2OCC[C@H]21)S(=O)(=O)c1ccc(N)cc1 [Darunavir],habituation to 1-s acoustic pulses,[7],-1.13
same,excitability to 1-s acoustic pulses,[5],-1.74
same,optomotor response to blue moving lines,[1],8.12
same,optomotor response to green moving lines,[2],1.64
CCCCNc1cc(C(=O)O)cc(S(N)(=O)=O)c1Oc1ccccc1 [Bumetanide],habituation to 1-s acoustic pulses,[7],-0.875
same,excitability to 1-s acoustic pulses,[5],3.02
same,optomotor response to red moving lines,[3],19.3
Brc1c(NC2=NCCN2)ccc2nccnc12,habituation to 1-s acoustic pulses,[7],-5.95
same,optomotor response to blue moving lines,[1],7.07
same,optomotor response to green moving lines,[2],10.3
same,startle response to 20-s acoustic pulses,[4],-4.57
CN(C)CCC[C@@]1(c2ccc(F)cc2)OCc2cc(C#N)ccc21 [Escitalopram oxalate],excitability to 1-s acoustic pulses,[5],14.4
same,optomotor response to red moving lines,[3],-7.88
same,optomotor response,[6],-7.01
CCCN(CCC)S(=O)(=O)c1ccc(C(=O)O)cc1 [Probenecid],optomotor response to red moving lines,[3],-2.21
same,activity during period 15,[8],-4.09
same,optomotor response,[6],-11.6
CCCCC1=NC2(CCCC2)C(=O)N1Cc1ccc(-c2ccccc2-c2nnn[nH]2)cc1 [Irbesartan],habituation to 1-s acoustic pulses,[7],1.51
same,optomotor response to blue moving lines,[1],-14
same,startle response to 20-s acoustic pulses,[4],1.39
same,optomotor response,[6],-14.6
